Bioassay records (PubChem BioAssay)
An excerpt weighted towards active compounds, which were near 12% of everything screened.
NS1 inh – influenza NS1 inhibition; Potency, µM (titrated, usually from 46.1 µM); 270,000 compounds, 0.4% hits; further: actives are rising curves; nearly all actives have a fitted effect of over 50% in size
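In this qHTS, NS1 from influenza A is expressed in budding yeast, where it slows growth. Cells are switched from glucose to 2% galactose medium (pH 6.0, -URA), treated with compound, and growth recovery is read at OD600.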
SARS PLP yeast – SARS-CoV PLP inhibition in yeast; S. cerevisiae expressing SARS-CoV PLpro, growth rescue; Potency, µM (series often up to 32.9 µM), most hits filed as activators; 330,000 compounds, 0.19% hits; further: nearly all actives have a fitted effect of over 55% in size
Shiga inhibitor – blocks Shiga toxin action in Vero cells. Vero cells, Shiga toxin protein synthesis inhibition reporter. 290,000 compounds, 9.2% hits. inhibition, % at 38.7 µM; in the data active means inhibition mostly above about 28%, no sharp cut-off; inactive means mostly below about 43%
Cycloheximide cs – affects cycloheximide protein synthesis inhibition readout, counter-screen; max response, %; cell reporter, cycloheximide protein synthesis inhibition counterscreen; AID 2314; 300,000 compounds, 12% hits; in the data active means max response mostly above about 13%, no sharp cut-off; inactive means mostly below about 14%; further: read at 38.3 µM for the half of the compounds with a filed dose
Of the large screens only hits and unclear results are named; the others gave an inactive call; ! = repeats disagree. Unless noted, the call rests on the fitted dose curve.

O=Nc1c2nc3ccccc3n(O)c-2c2ccccc12	Shiga inhibitor 114.7, Cycloheximide cs 72.9
CCC(=O)Nc1ccc2ccccc2c1	none
COc1ccc2cc(C3CC(c4ccco4)=NN3S(=O)(=O)c3ccccc3)c(Cl)nc2c1 (centres undefined)	NS1 inh inconclusive, Shiga inhibitor 33
CCOC(=O)c1ccc(NC(=O)c2cc3ccccc3o2)cc1	Shiga inhibitor 41, Cycloheximide cs 32
O=C(N=C1SC2CS(=O)(=O)CC2N1c1ccc(Cl)cc1Cl)C1CC1 (centres undefined)	none
COc1ccc(-c2nc3ccccc3nc2-c2ccccc2)cc1OC	none
O=C(c1ccc(Cn2c(=S)[nH]c3ccccc3c2=O)cc1)N1CCN(c2ccccn2)CC1	none
Cc1oc(-c2ccccc2)cc1C(=O)Nc1cccc(C(=O)O)c1	none
CC(=O)Oc1ccc(N2C(=O)C3C(C2=O)C(C(=O)c2ccc(Cl)cc2)N2CCCC32)cc1 (centres undefined)	Cycloheximide cs 29
COc1ccc(/C=C/C(=O)N2CCN(c3ccccn3)CC2)c(OC)c1OC	none
COc1ccc(C(C)(C)C)cc1NC(=O)CCNC(=O)c1ccco1	none
O=C(N/N=C/c1ccc(-c2ccccc2Cl)o1)c1ccccc1	Shiga inhibitor 68.6, Cycloheximide cs 31.6 (no result: NS1 inh)
N/C(=N\OC(=O)c1ccc(Cl)cc1Cl)c1ccc(Cl)cc1	Shiga inhibitor 114, Cycloheximide cs 50
CCc1cc(CNC(=O)c2ccc(OC3CCN(C(C)=O)CC3)c(OC)c2)on1	none
CC(=O)NC(=S)Nc1sc2c(c1C(N)=O)CCC(C)C2 (centres undefined)	Shiga inhibitor 52.9, Cycloheximide cs 53.7
Cc1ccccc1-c1noc(-c2ccccc2C(=O)O)n1	Cycloheximide cs 15
O=C(CSCc1ccc(Cl)cc1)c1ccco1	Cycloheximide cs 21
Cc1nn(-c2ccc(C(F)(F)F)cn2)c(C)c1Oc1ccccc1O	Cycloheximide cs 23
CCCCCCN1C=CC(=C2C(=O)c3ccccc3C2=O)C=C1	Shiga inhibitor 46, Cycloheximide cs 37
Cc1cc(C)c2c(c1)/C(=N/NC(=O)c1cc(C)oc1C)CCC2	Cycloheximide cs 36
Cc1ccc(Cn2nc(C)cc2C(=O)Nc2ccccc2Cl)cc1	Shiga inhibitor 147, Cycloheximide cs 59
Cc1ccc2sc(-c3ccc(NC(=O)c4cc(-n5cnnc5)ccc4Cl)cc3)nc2c1	Shiga inhibitor 134, Cycloheximide cs 62
O=C(CC1CCCC1)Nc1ccc(Cl)c(S(=O)(=O)N2CCOCC2)c1	none (no result: NS1 inh, Shiga inhibitor, Cycloheximide cs)
COc1cc(CCC(=O)Nc2nccs2)cc(OC)c1OC	none
CC(=NCCN1CCN(C(C)=C2C(=O)c3ccccc3C2=O)CC1)C1=C(O)CC(C)(C)CC1=O	none
O=C(c1ccc2oc(CCc3ccccc3)nc2c1)N1CC[C@H](O)C1	Shiga inhibitor 85, Cycloheximide cs 38
COc1ccc(NC(=O)c2cc3c(-c4ccc(OC)c(OC)c4)nn(C)c3s2)cc1OC	Shiga inhibitor 100.0, Cycloheximide cs 51.3
COc1ccc(C(=O)c2coc3ccc(O)c(CN4CCOCC4)c23)cc1	Shiga inhibitor 38, Cycloheximide cs 13
Cc1nc2cc(NC(=O)c3ccc(Br)s3)ccc2s1	Shiga inhibitor 117, Cycloheximide cs 63
COc1ccc(-c2cc(-c3ccc(C)cc3)n[nH]2)c(O)c1	Shiga inhibitor 94, Cycloheximide cs 44
Cc1nc2sccn2c(=O)c1S(=O)(=O)NCC1CCN(Cc2ccccc2Cl)CC1	none
N#Cc1cc(C#N)c(N2CCN(c3cccc(Cl)n3)CC2)nc1N	SARS PLP yeast inconclusive, Shiga inhibitor 89, Cycloheximide cs 67
Nn1c(SCC(=O)Nc2ccccc2F)nnc1-c1cccnc1	none
Cc1ccc(Cl)cc1NC(=O)c1cc2ccccc2cc1O	none
COC(=O)c1ccccc1NC(=O)Cn1nnc(-c2ccc(OC)cc2)n1	none
O=C(COc1ccc2c(c1)OCO2)NCc1cccs1	none (no result: NS1 inh, Shiga inhibitor, Cycloheximide cs)
CCOC(=O)Cc1c(C)nc2cc(-c3ccc(C)cc3)[nH]n2c1=O	Cycloheximide cs 15.2
CCOC(=O)c1cnc(N(C)C)nc1SC(=N)N	none (no result: SARS PLP yeast, Shiga inhibitor, Cycloheximide cs)
Cc1nn(-c2ccc(N3CCCCC3)nn2)c(C)c1CCC(=O)Nc1ccc(F)cc1	Shiga inhibitor 55, Cycloheximide cs 34
Cc1ccc(N2CC(C(=O)N3CCC(c4nc5ccccc5[nH]4)CC3)CC2=O)cc1C (centres undefined)	none (no result: NS1 inh, Shiga inhibitor, Cycloheximide cs)
CCC(=O)n1nc(-c2cccnc2)nc1NCc1ccc(OC)cc1	none
FC(F)(F)c1ccccc1/C=N/n1c(COc2ccccc2)n[nH]c1=S	none
O=c1oc2cc(Br)ccc2n1Cc1ccccc1	none
CCOC(=O)COc1cc2oc(=O)cc(C)c2cc1[N+](=O)[O-]	none
CCc1cc(C(=O)OC)c(NC(=O)c2ccoc2C)s1	none
NS(=O)(=O)c1ccc(CCNC(=O)CNC(=O)c2ccc(Br)o2)cc1	none (no result: NS1 inh, Shiga inhibitor, Cycloheximide cs)
Cn1c(-c2ccc3c(c2)OCO3)cnc1NC(=O)CCC(=O)NCCc1ccccc1	Shiga inhibitor 65, Cycloheximide cs 18
Cc1sc2c(c1C)CN(CCN1CCOCC1)CN2C(=O)c1ccccc1	Cycloheximide cs 20 (no result: NS1 inh)
Cc1nnc(SCC(=O)Nc2nonc2C)s1	none
COc1ccc(N(CCC#N)C(=O)/C(C#N)=C\c2cccs2)cc1	Cycloheximide cs 20
Cc1cccc(NC(=O)c2cc3cc([N+](=O)[O-])ccc3s2)n1	Cycloheximide cs 19 (no result: NS1 inh)
O=C(N/N=C/c1ccc(F)cc1)c1cc[n+]([O-])cc1	Shiga inhibitor 61, Cycloheximide cs 18
CCOC(=O)N1CCC(NC(=O)c2ccc3c(c2)N=C(C)c2c(C)ccc(C)c2S3)CC1	none
Clc1ccccc1/C=N/NC1=Nc2cccc3cccc1c23	Shiga inhibitor 66, Cycloheximide cs 32
Cc1cccc(NCC(=O)N/N=C\c2ccc[nH]2)c1	none
NC(=O)c1nsc(C(=O)N(c2ccc3c(c2)OCCO3)C(C(=O)NCC2CCCO2)c2ccc(F)cc2)c1N (centres undefined)	Shiga inhibitor 63.5, Cycloheximide cs 28.5
O=c1[nH]cnc2scc(-c3ccc(Br)cc3)c12	none (no result: NS1 inh)
Cc1ccc(C(=O)Nc2ccc(CN3CCS(=O)(=O)CC3)cc2)cc1C	Shiga inhibitor 73, Cycloheximide cs 36
COc1ccc(N/C=C/C(=O)c2cc(OC)c(OC)c(OC)c2)cc1	Cycloheximide cs 17 (no result: Shiga inhibitor)
COCc1nc2sc3c(c2c(=O)[nH]1)CCCC3	Cycloheximide cs 17
O=C(CSc1ccc(Cl)cc1)Nc1ccc(-c2nc3ccccc3[nH]2)cc1	none
CCOC(=O)[C@H]1[C@H]2COc3cc(OC)ccc3[C@@H]2N2C(=O)N(c3ccc(Cl)cc3)C(=O)[C@@]12C	none
C#CCOC(=O)CN1C(=O)c2cccc3cccc(c23)C1=O	Cycloheximide cs 18
Cc1cc(NC(=O)COc2ccccc2C)no1	Shiga inhibitor 110, Cycloheximide cs 46
O=S(=O)(Nc1cccc(-c2nc3cccnc3s2)c1)c1ccc2c(c1)CCCC2	none
CCCc1cc(=O)[nH]c(SCC(=O)Nc2nc3ccc(OCC)cc3s2)n1	Shiga inhibitor 51.9, Cycloheximide cs 14.4
Cc1csc2ncc(C(=O)Nc3ccc4c(c3)OCCO4)c(=O)n12	NS1 inh inconclusive, Shiga inhibitor 117, Cycloheximide cs 59
Clc1ccc2nc(CSCc3ccccc3)cn2c1	Shiga inhibitor 99, Cycloheximide cs 49 (no result: NS1 inh)
Cc1ccc(Cl)cc1N1CCN(C(=O)c2ccc3c(c2)CCN3S(C)(=O)=O)CC1	none
O=C(CSc1nc2ccccc2s1)N/N=C/c1ccco1	Cycloheximide cs 14
Brc1ccc2nc(-c3c[nH]c4ccccc34)cn2c1	Shiga inhibitor 64, Cycloheximide cs 31 (no result: NS1 inh)
